# Screening data as filed in PubChem BioAssay.
# The sample as a whole holds a higher share of hits than the screen did.
# Shiga toxin inh = Shiga toxin inhibition. 9.2% of 290,000 active. Vero cells, Shiga toxin protein synthesis inhibition reporter. inhibition, % at 38.7 µM; in the data active = inhibition mostly above about 28%, no sharp cut-off; inactive = mostly below about 43%
# LmPK inhibitor = LmPK (Leishmania mexicana) enzyme inhibition | 0.37% of 290,000 active | Q27686 | purified LmPK, Kinase-Glo ATP luminescence, 1 h | Potency, µM (top dose mostly 57.5 µM), actives largely listed as inhibitors
#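 Kinase-Glo luminescence read after 1 h RT reaction of 0.1 nM LmPK with 0.5 mM PEP and 0.1 mM ADP. Activity scaled between uninhibited and enzyme-free controls.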
# CHX counter = counter-screen hit for Shiga toxin inhibitors, cycloheximide; max response, %; cell reporter, cycloheximide protein synthesis inhibition counterscreen; 12% of 300,000 active; AID 2314; in the data active = max response mostly above about 13%, no sharp cut-off; inactive = mostly below about 14%; also: read at 38.3 µM for the half of the compounds with a filed dose
# Sm TGR inh = blocks Schistosoma mansoni thioredoxin glutathione reductase. Q962Y6. purified TGR, DTNB reduction, TNB absorbance 405 nm. Potency, µM (highest dose often 114 µM), most hits filed as inhibitors. 3% of 360,000 active. AID 485364; also: nearly all actives have a fitted effect of over 60% in size
#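 Kinetic colorimetric format: TGR-catalysed, NADPH-driven DTNB reduction monitored via TNB absorbance. Enzyme dispensed at 20 nM; compound exposure 15 min at room temperature before reaction start.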
# TbPYK inhibitor = blocks Trypanosoma brucei pyruvate kinase; TbPYK enzyme, Kinase-Glo Plus ATP luminescence, 45 min; Potency, µM (titrated, usually from 76.8 µM), usual class: inhibitors; 0.12% of 410,000 active; AID 624173; also: nearly all actives have a fitted effect of over 50% in size
#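 TbPYK + substrate in 50 mM TEA pH 7.2, 100 mM KCl, 10 mM MgCl2, 0.05% BSA, 0.01% Tween-20; cpd pinned; ADP 130 uM final; 45 min RT; Kinase-Glo Plus 10 min; luminescence endpoint.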
# FBPA Giardia inh = inhibitors of Giardia lamblia fructose-1,6-bisphosphate aldolase; A8B2U2; purified Giardia FBPA; Potency, µM (highest dose often 59.6 µM), most hits filed as inhibitors; 0.71% of 290,000 active; AID 2451; also: nearly all actives have a fitted effect of over 55% in size
# Target sequence (A8B2U2 whole entry, looked up): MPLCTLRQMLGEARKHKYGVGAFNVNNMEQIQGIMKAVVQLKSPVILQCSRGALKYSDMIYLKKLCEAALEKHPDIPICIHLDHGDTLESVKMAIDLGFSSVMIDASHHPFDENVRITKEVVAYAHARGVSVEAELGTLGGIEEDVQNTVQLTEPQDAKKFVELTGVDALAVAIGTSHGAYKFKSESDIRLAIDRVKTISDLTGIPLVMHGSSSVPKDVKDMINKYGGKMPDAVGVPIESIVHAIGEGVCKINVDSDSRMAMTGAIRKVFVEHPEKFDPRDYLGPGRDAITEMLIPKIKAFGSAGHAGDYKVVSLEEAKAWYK
#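 Giardia FBPA (40 nM reagent) was preincubated 10 min at RT with compound (up to 57.5 uM final), then substrate plus GAPDH/TPI/NAD/arsenate coupling system with diaphorase/resazurin was added; resorufin fluorescence (525/598 nm) was read after 20 min.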
# A number is an active result; i = inactive; ? = inconclusive; nt = no result shown. Unless noted, calls follow the shape of the dose curve; as a rule, active = well fitted curve in the direction sought with a large enough effect; inconclusive = small, poorly fitted or top-dose-only effect, or another doubt; inactive = no such curve, though single readings can be large; an effect the other way counts as inactive or inconclusive.
SMILES,Shiga toxin inh,LmPK inhibitor,CHX counter,Sm TGR inh,TbPYK inhibitor,FBPA Giardia inh
O=C(NC1CCCCC1)C(c1cccnc1)N(C(=O)CCl)c1ccc(F)cc1 (stereo not drawn),i,i,i,i,i,i
Cc1cccc(-c2cc3nc4c(c(NCc5ccco5)n3n2)CCCC4)c1,126,i,57,i,i,i
C/C(=N/NC(=O)c1cc(C)[nH]n1)c1ccncc1,49,i,17,i,i,i
COC(=O)CNC(=O)/C=C/c1ccc(OC)cc1,57,i,27,i,i,i
COC(=O)c1ccc(COc2ccc(C)cc2[N+](=O)[O-])o1,77,i,48,i,i,i
Cc1ccc(/C=C/c2nnc(-c3ccccc3)o2)cc1,i,i,22.9,i,i,i
O=C(Nc1nsc(-c2ccccc2)n1)c1ccc(F)cc1,74,i,32,i,i,i
C=CCNS(=O)(=O)NC(=O)C1=C(N2CCCC2)COC1=O,nt,nt,nt,nt,i,nt
Cc1ccc(/C=N/n2c(-c3ccco3)n[nH]c2=S)cc1,i,i,i,i,?,i
O=C(NN=C1CCCC1)c1cccc(Br)c1,87,i,26,i,i,i
Cn1cc(Cl)c(C(=O)N/N=C/c2ccc3c4c(cccc24)CC3)n1,60.7,i,29.1,i,i,i
CCCN(C(=O)c1cccs1)c1nnc(-c2ccncc2)s1,57,i,22,i,i,i
O=C(CSCc1cccc(F)c1)NCc1ccccc1,172.8,i,47.6,i,i,i
O=S(=O)(/N=C(/Nc1ccccc1)c1ccccc1O)c1ccccc1,i,i,i,i,i,i
CC(C)(C)C(=O)OCc1nc(-c2ccc(F)cc2)cs1,92,i,42,i,i,i
O=C(C1CC(c2ccc(F)cc2)=NO1)N1CCN(c2ccccc2)CC1 (stereo not drawn),i,i,i,i,i,i
CC1CCCC(NC(=O)CCC(=O)N2CCOc3ccccc32)C1C (stereo not drawn),i,i,i,i,i,nt
Cc1cccc(OCC(=O)Nc2ccc3c(c2)nc(CN2CCCCC2)n3C)c1,i,i,29,i,i,i
C#CCn1c(=O)c2c(nc(/C=C/c3cccc(OC)c3)n2C)n(CCCOP(=O)(O)O)c1=O,i,nt,i,nt,nt,i
O=C(Nc1cccs1)Nc1ccccc1Br,47,i,30,i,i,i
c1ccc2sc(NC3=NCCN3)nc2c1,65.4,i,30.2,i,i,i
COC(=O)c1c(NC(=O)CCS(=O)(=O)c2ccccc2)sc2c1CCN(C)C2,i,i,i,?,i,i
O=C(CSCc1ccc(Cl)cc1)Nc1ccc2c(c1)OCCO2,96,i,i,i,i,i
O=C(Cn1nnc(-c2ccccc2NC(=O)c2ccccc2)n1)Nc1ccc2c(c1)OCCO2,i,i,i,i,i,i
CC(C)COc1ccc(C(=O)CCN2CCCCC2)cc1,i,i,i,0.355µM,i,i
SMILES,Shiga toxin inh,LmPK inhibitor,CHX counter,Sm TGR inh,TbPYK inhibitor,FBPA Giardia inh
N#Cc1nc(-c2ccc(F)cc2)oc1NCc1cccc2c1OCO2,i,i,33.6,i,i,i
O=c1cc(-c2ccccc2)nc2cc(-c3ccco3)[nH]n12,i,i,18,i,i,i
CC(=O)N=C1SC2CS(=O)(=O)CC2N1Cc1ccc(C)cc1 (stereo not drawn),i,i,i,i,i,i
Cc1ccc(NC(=O)NNC(=O)c2ccccc2)cc1,44,i,22,nt,i,i
CCOCCc1nn2c(=O)cc(COC(=O)c3ccc4c(c3)OCO4)nc2s1,nt,nt,nt,i,i,nt
O=C(N/C(=C\c1cn(-c2ccccc2)nc1-c1ccccc1)C(=O)N1CCOCC1)c1ccccc1,i,i,i,i,nt,i
O=C(NCc1cccnc1)c1ccc(-c2cccc(Cl)c2Cl)o1,i,i,i,nt,i,i
O=C(CSc1nc2ccccc2n1CCc1ccccc1)c1ccc(O)c(O)c1,i,i,12.3,i,?,?
COC(=O)c1ccc(C(NC(=O)OCc2ccccc2)/C(=C/[C@@H](C)C(=O)NCC2CC2)c2cccnc2)cc1 (stereo partly drawn),nt,nt,nt,nt,nt,i
O=C(N/N=C/c1cccc2ccccc12)c1cccnc1,38.9,i,29.2,i,i,i
Cc1ccc(COc2ccc(C)nc2[N+](=O)[O-])cc1,83,i,50,i,i,i
C[C@H]1CN([C@@H](C)CO)C(=O)c2cc(-c3cccc(F)c3)cnc2O[C@H]1CN(C)C(=O)c1cnccn1,nt,nt,nt,nt,i,nt
COC(=O)COc1ccc(C)cc1-n1nc2ccccc2n1,i,i,i,i,i,i
COc1ccc(N2CCN(C(CNC(=O)C(=O)NCCc3ccccc3)c3cccnc3)CC2)cc1 (stereo not drawn),nt,nt,nt,i,i,nt
COc1ccc(Cl)cc1NC(=O)CSc1cn(CC(=O)N2CCCCC2)c2ccccc12,nt,nt,nt,i,i,nt
COc1cccc(NC(=O)c2ccc3c(c2)CCN3S(C)(=O)=O)c1,50,i,17,i,i,i
CC(C)Oc1ccc(CNC(=O)c2ccc3c(c2)nc2n3CCCCC2)cc1,nt,nt,nt,i,i,nt
CCOc1ccc2nc(NC(=O)c3ccco3)sc2c1,i,?,39,i,i,i
O=C1CCCC2[C@@H]3CCC[N@+]4([O-])CCC[C@H](CN12)C34 (stereo partly drawn),nt,nt,nt,nt,nt,i
COc1ccc(S(=O)(=O)c2cn(C)c3cc(N4CCOCC4)c(F)cc3c2=O)cc1,nt,nt,nt,i,i,nt
Cn1cc(C(=O)c2ccccc2)cc1-c1nc2ccccc2n1C,i,i,13,i,i,i
CNc1ncncc1-c1ccccc1C,nt,nt,nt,nt,nt,i
CC(C)(C)c1nn2cnnc2n(/N=C/c2ccc(O)cc2)c1=O,i,i,i,i,i,i
O=C(Nc1ccc(NC(=O)c2ccccc2F)cc1)c1cccs1,nt,nt,nt,i,i,nt
Cc1ccc(-c2ccc(C(=O)Nc3cccc(F)c3)o2)c2ccccc12,i,i,i,?,i,?
O=C(N/N=C/c1ccc(OC(=O)c2ccccc2)cc1)c1cccc(O)c1,i,i,i,i,i,i
CCOC(=O)c1c(-c2ccccc2)csc1NC(=O)c1cc(-c2cccc(OC)c2)on1,nt,nt,nt,i,?,nt
O=C1c2ccccc2C(=O)N1CCSc1nncs1,i,i,i,i,i,i
Oc1ccc(Nc2ncnc3ccccc23)cc1,i,i,i,i,i,i
